Data taken from ChEMBL document CHEMBL4513146, “CO-ADD screening of Karazin Kharkiv National University (Ukraine) compounds”.
Results with a measured potency or affinity are listed apart.

Test system: Cryptococcus neoformans
Details: Concentration 32 ug.mL-1; ASSAY_TEST Inhibition of Fungal Growth; detection method Resazurin; Absorption (OD600-OD570); plate type 384well; NBS; CORNING #3640

| Structure (SMILES) | Inhibition [%] |
| --- | --- |
| COc1ccc(Cl)cc1NC(=O)CSc1nc2ccccc2n2c(C(C)C)nnc12 | -12.46 |
| CC(C)Cn1c(=O)c2sccc2n2c(=O)n(Cc3cccc(Br)c3)nc12 | -24.19 |
| Cc1cccc(C)c1NC(=O)CSc1nnc2c3cc(-c4ccccc4)nn3ccn12 | -6.46 |
| COc1ccc(NC(=O)Cn2nc3ccc(SC(C)(C)C)nn3c2=O)cc1OC | -14.12 |
| O=C(Cn1nc2nc(Nc3ccc(F)cc3)ccn2c1=O)NCC1CCCO1 (centres undefined) | -8.84 |
| CCCCOc1ccc(-c2cc3c4nnc(SCC(=O)Nc5cc(C)ccc5OC)n4ccn3n2)cc1 | -16.58 |
| CSc1ccc(CNC(=O)Cn2nc3c(N4CCOCC4)nccn3c2=O)cc1 | -7.62 |
| Cc1ccc(-c2cc3c4nn(CC(=O)Nc5cc(Cl)ccc5C)c(=O)n4ccn3n2)cc1C | -8.51 |
| CCOc1ccc(C(=O)CSc2nnc3c(=O)n(-c4ccc(F)cc4)ccn23)cc1 | -6.51 |
| CCCN(C)c1nccn2c(=O)n(CC(=O)Nc3ccc(OC)c(Cl)c3)nc12 | -3.69 |
| CCOc1ccc(C(=O)Cn2nc3n(Cc4ccccc4OC)c(=O)c4sccc4n3c2=O)cc1 | -29.81 |
| CC(C)c1ccc(NC(=O)CSc2nc3ccccc3n3cnnc23)cc1 | -15.4 |
| Cc1cccc(NC(=O)Cn2nc3c(SC4CCCCC4)nccn3c2=O)c1C | -15.81 |
| Cc1ccc(NC(=O)Cn2nc3ccc(SCc4ccc(Cl)cc4)nn3c2=O)cc1 | -7.75 |
| CC(C)c1nnc2c(SCC(=O)Nc3ccc(Br)cc3F)nc3ccccc3n12 | -17.6 |
| COc1ccc(NC(=O)Cn2nc3c4cc(-c5ccc(C)c(C)c5)nn4ccn3c2=O)cc1 | -31.22 |
| CCC(C)NC(=O)c1ccc2c(=O)n(CCC(C)C)c3nn(CC#N)c(=O)n3c2c1 (centres undefined) | -22.02 |
| Cc1ccc(-n2ccn3c(SCC(=O)c4c[nH]c5ccccc45)nnc3c2=O)cc1C | -5.1 |
| CCCN(C)c1nccn2c(=O)n(CC(=O)Nc3cccc(Cl)c3F)nc12 | -6.38 |
| CC1CCc2c(sc3ncn4c(=O)n(CC(=O)Nc5ccc6c(c5)CCC6)nc4c23)C1 (centres undefined) | -27.54 |

| Structure (SMILES) | Inhibition [%] |
| --- | --- |
| O=c1n(Cc2nc(-c3ccc(Cl)cc3)no2)nc2ccc(-c3ccccc3)nn12 | -20.52 |
| COc1ccc(NC(=O)Cn2nc3ccc(-c4ccc(Cl)cc4)nn3c2=O)cc1OC | -11.98 |
| COc1ccc(CN(c2cc(C)cc(C)c2)S(=O)(=O)c2cccn3c(C)nnc23)cc1 | -5.62 |
| CCc1ccccc1NC(=O)Cn1nc2n(CCC(C)C)c(=O)c3sccc3n2c1=O | -17.68 |
| COC(=O)c1cccc(NC(=O)Cn2nc3c(N4CCC(C)CC4)nccn3c2=O)c1 | -12.99 |
| Cc1ccc(Cn2nc3c(=O)n(-c4ccc(C)c(C)c4)ccn3c2=O)cc1 | -17.46 |
| COc1ccc(CNC(=O)CSc2nnc3c4cc(-c5ccc(OC)cc5)nn4ccn23)cc1 | -6.67 |
| Cc1cc(C)cc(Nc2nc(C)cc3nn(CC(=O)Nc4ccc(F)cc4F)c(=O)n23)c1 | -6.19 |
| N#CCn1nc2n(CCC(=O)NC3CCCCC3)c(=O)c3ccccc3n2c1=O | 1.45 |
| CCCCOc1ccc(-c2cc3c4nnc(SCC(=O)Nc5ccc(OC)cc5)n4ccn3n2)cc1 | -13.28 |
| COc1ccc(OC)c(NC(=O)Cn2nc3ccc(-c4ccc(C)cc4)nn3c2=O)c1 | -12.04 |
| COc1cccc(-n2ccn3c(SCC(=O)Nc4cc(Cl)ccc4OC)nnc3c2=O)c1 | -11.15 |
| CCOc1ccc(N(Cc2ccccc2)S(=O)(=O)c2ccc3nncn3c2)cc1 | -0.95 |
| Cc1cccc(NC(=O)Cn2nc3ccc(-c4ccc(C)c(C)c4)nn3c2=O)c1 | -12.34 |
| Cc1ccc(-n2ccn3c(SC(C)C(=O)Nc4ccc5c(c4)OCCO5)nnc3c2=O)cc1C (centres undefined) | -6.97 |
| CCCCN(CC)c1ccc2nnc(CCc3nc(-c4ccc(OCc5ccccc5)cc4)no3)n2n1 | -16.46 |
| CCCn1c(=O)c2sccc2n2c(CCC(=O)NC(C)C34CC5CC(CC(C5)C3)C4)nnc12 (centres undefined) | -25.73 |
| Cc1cc(Br)ccc1NC(=O)Cn1nc2c(Sc3ccccc3)nccn2c1=O | -7.39 |
| CCc1cccc(NC(=O)Cn2nc3c(Sc4ccc(C)cc4C)nccn3c2=O)c1 | -23.88 |
